Experiment [1] in a line: NCI Yeast Anticancer Drug Screen. Data for the rad50 strain (AID 155).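 Further: 0% = growth of vehicle-only cultures of the same strain.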 The conditions noted are these: S. cerevisiae rad50 strain growth inhibition, stronger effect = higher value. The procedure, abridged: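 Relative growth inhibition (compound vs vehicle) was measured in yeast with a defined repair-gene alteration.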
Experiment [2] can be described thus: NCI Yeast Anticancer Drug Screen. Data for the mec2-1 strain (AID 157). Particulars: S. cerevisiae mec2-1 strain, stronger effect = higher value. The method, boiled down: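 Strain: mec2-1 (DNA repair/cell cycle alteration). Compound exposure, then growth measured; inhibition expressed relative to vehicle.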
Experiment [3] in a line: NCI Yeast Anticancer Drug Screen. Data for the sgs1 mgt1 strain (AID 161).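 Further: 0% = growth of cultures given vehicle only.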 Particulars: S. cerevisiae sgs1 mgt1 strain, stronger effect = higher value. The method, boiled down: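 Mutant yeast exposed to compound; growth scored against vehicle-only wells.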
Experiment [4] is described as follows: NCI Yeast Anticancer Drug Screen. Data for the cln2 rad14 strain (AID 165).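 Further: 0% = growth equal to vehicle treated cultures.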 The conditions noted are these: S. cerevisiae cln2 rad14 strain, stronger effect = higher value. The procedure, abridged: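 Compounds are applied to the cln2 rad14 yeast strain, and growth is then compared with that of vehicle-treated cultures to give inhibition.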
A short description of experiment [5]: NCI Yeast Anticancer Drug Screen. Data for the bub3 strain (AID 167). The conditions noted are these: S. cerevisiae bub3 mutant strain, stronger effect = higher value. The method, boiled down: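 Screening used yeast with an engineered genetic alteration affecting cell cycle control. Compound-exposed cultures were compared with vehicle cultures, and reduced growth was taken as inhibition.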

Experiment [6] is described as follows: NCI Yeast Anticancer Drug Screen. Data for the mlh1 rad18 strain (AID 175). The conditions noted are these: S. cerevisiae mlh1 rad18 strain growth inhibition, stronger effect = higher value. The procedure, abridged:
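Read-out is yeast growth inhibition, calculated against vehicle-only controls. The compound was applied to a strain engineered with DNA damage repair alterations.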

Where [7] appears, read: at 5.0 µM (retest, dose inferred, filed as 0.5).
[8] abbreviates: at 50.0 µM (retest, dose inferred, filed as 5.0).

Where “and” joins values, the source holds several entries; their conditions need not be identical. Equal values may be shown once. This is part of a sample that, as a whole, favours compounds with a hit. Of some 79,000 tested, about 15% had one in any assay. A structure can be active in one record and inactive in another. Calls of active or inactive are those of the source. No stated cut-off is given here; in the data, active means growth inhibition above about 70%; inactive means the rest.

Turning to `COc1ccc(C2N(Cc3ccc(N(CCCl)CCCl)cc3C)CCCN2Cc2ccc(N(CCCl)CCCl)cc2C)cc1`, the growth inhibition in experiment [1] (setting [7]) is 10% (inactive); in experiment [1] (setting [8]) it was 98% (active); in experiment [1] (at 50.0 µM), 97.1% (active); in experiment [2] (setting [7]), -32% (inactive); in experiment [2] (setting [8]), 96% (active); in experiment [2] (at 50.0 µM), 99% (active). Also, the growth inhibition is 3% (inactive) in experiment [3] (setting [7]); 99% (active) in experiment [3] (setting [8]); 99% (active) in experiment [3] (at 50.0 µM); 2% (inactive) in experiment [4] (setting [7]); 94% (active) in experiment [4] (setting [8]); 75% (active) in experiment [4] (at 50.0 µM). For the same compound, the growth inhibition was 26% (inactive) in experiment [5] (setting [7]); 96% (active) in experiment [5] (setting [8]); 98.3% (active) in experiment [5] (at 50.0 µM); 18% (inactive) in experiment [6] (setting [7]); 97% (active) in experiment [6] (setting [8]); 98.5% (active) in experiment [6] (at 50.0 µM).

Consider `N#CN(Cc1ccccc1)C(c1ccccc1)(c1ccccc1)c1ccccc1.[Cl][Sn]([c]1ccccc1)([c]1ccccc1)[c]1ccccc1`, for which the growth inhibition is 99% (active) in experiment [1] (setting [7]); 91% (active) in experiment [1] (setting [8]); 97.3% (active) in experiment [1] (at 50.0 µM); 100% (active) in experiment [2] (setting [7]); 94% (active) in experiment [2] (setting [8]); 98.3% (active) in experiment [2] (at 50.0 µM). Further, the growth inhibition in experiment [3] (setting [7]) was 100% (active); in experiment [3] (setting [8]), 91% (active); in experiment [3] (at 50.0 µM), 98% (active); in experiment [4] (setting [7]), 99% (active); in experiment [4] (setting [8]) it was 85% (active); in experiment [4] (at 50.0 µM) it was 97.5% (active). Also, the growth inhibition in experiment [5] (setting [7]) was 99% (active); in experiment [5] (setting [8]), 87% (active); in experiment [5] (at 50.0 µM) it was 98.1% (active); in experiment [6] (setting [7]), 99% (active); in experiment [6] (setting [8]) it was 88% (active); in experiment [6] (at 50.0 µM), 98% (active).

Take `O=C1CN2C(Cl)(Cl)C2(c2ccccc2)c2cc(Cl)ccc2N1CC1CC1` (centres undefined): the growth inhibition in experiment [1] (setting [7]) is 54% (inactive); in experiment [1] (setting [8]), 93% (active); in experiment [1] (at 50.0 µM), 90.3% (active); in experiment [2] (setting [7]), 29% (inactive); in experiment [2] (setting [8]) it was 93% (active); in experiment [2] (at 50.0 µM), 91.3% (active). The growth inhibition is 27% (inactive) in experiment [3] (setting [7]); 94% (active) in experiment [3] (setting [8]); 92.7% (active) in experiment [3] (at 50.0 µM); 18% (inactive) in experiment [4] (setting [7]); 91% (active) in experiment [4] (setting [8]); 88.3% (active) in experiment [4] (at 50.0 µM). Besides, the growth inhibition in experiment [5] (setting [7]) is 39% (inactive); in experiment [5] (setting [8]), 93% (active); in experiment [5] (at 50.0 µM) it was 68.2% (inactive); in experiment [6] (setting [7]) it was 65% (inactive); in experiment [6] (setting [8]), 92% (active); in experiment [6] (at 50.0 µM), 87.3% (active).

`C[C@@H]1CC[C@@]2(NC1)O[C@H]1C[C@H]3[C@@H]4CC[C@H]5C[C@@H](O)CC[C@]5(C)[C@H]4CC[C@]3(C)[C@H]1[C@@H]2C`: the growth inhibition was 45% (inactive) in experiment [1] (setting [7]); 98% (active) in experiment [1] (setting [8]); 92.8% (active) in experiment [1] (at 50.0 µM); 30% (inactive) in experiment [2] (setting [7]); 98% (active) in experiment [2] (setting [8]); 93.5% (active) in experiment [2] (at 50.0 µM). Besides, the growth inhibition in experiment [3] (setting [7]) was 61% (inactive); in experiment [3] (setting [8]), 100% (active); in experiment [3] (at 50.0 µM) it was 93.9% (active); in experiment [4] (setting [7]) it was 46% (inactive); in experiment [4] (setting [8]), 99% (active); in experiment [4] (at 50.0 µM), 92% (active). The growth inhibition in experiment [5] (setting [7]) is 46% (inactive); in experiment [5] (setting [8]) it was 99% (active); in experiment [5] (at 50.0 µM), 93.5% (active); in experiment [6] (setting [7]) it was 31% (inactive); in experiment [6] (setting [8]) it was 98% (active); in experiment [6] (at 50.0 µM), 87.7% (active).

Regarding `O=C1C=CC(=O)c2c(O)ccc(O)c21`, the growth inhibition was 99% (active) and 16% (inactive) in experiment [1] (setting [7]); 17% (inactive) and 93% (active) in experiment [1] (setting [8]); 89.1% (active) and 64% (inactive) in experiment [1] (at 50.0 µM); 99% (active) and -14% (inactive) in experiment [2] (setting [7]); 14% (inactive) and 95% (active) in experiment [2] (setting [8]); 91.5% (active) and 68.8% (inactive) in experiment [2] (at 50.0 µM). Besides, the growth inhibition is 97% (active) and -5% (inactive) in experiment [3] (setting [7]); 19% (inactive) and 95% (active) in experiment [3] (setting [8]); 91% (active) and 80.3% (active) in experiment [3] (at 50.0 µM); 98% (active) and 20% (inactive) in experiment [4] (setting [7]); 16% (inactive) and 93% (active) in experiment [4] (setting [8]); 88.8% (active) and 77.7% (active) in experiment [4] (at 50.0 µM). For the same compound, the growth inhibition was 99% (active) and 11% (inactive) in experiment [5] (setting [7]); 80% (active) and 93% (active) in experiment [5] (setting [8]); 89.6% (active) and 79.1% (active) in experiment [5] (at 50.0 µM); 99% (active) and -4% (inactive) in experiment [6] (setting [7]); 21% (inactive) and 92% (active) in experiment [6] (setting [8]); 88.4% (active) in experiment [6] (at 50.0 µM).

`CCc1cc2c(cc1-c1csc(C/C(N)=N/O)n1)C(C)(C)CCC2(C)C`: the growth inhibition is 55% (inactive) in experiment [1] (setting [7]); 88% (active) in experiment [1] (setting [8]); 89.5% (active) in experiment [1] (at 50.0 µM); 38% (inactive) in experiment [2] (setting [7]); 92% (active) in experiment [2] (setting [8]); 90.7% (active) in experiment [2] (at 50.0 µM). In addition, the growth inhibition is 52% (inactive) in experiment [3] (setting [7]); 93% (active) in experiment [3] (setting [8]); 91.4% (active) in experiment [3] (at 50.0 µM); 39% (inactive) in experiment [4] (setting [7]); 96% (active) in experiment [4] (setting [8]); 89.7% (active) in experiment [4] (at 50.0 µM). The growth inhibition in experiment [5] (setting [7]) is 48% (inactive); in experiment [5] (setting [8]), 93% (active); in experiment [5] (at 50.0 µM) it was 91% (active); in experiment [6] (setting [7]), 60% (inactive); in experiment [6] (setting [8]), 94% (active); in experiment [6] (at 50.0 µM), 90.3% (active).

Turning to `CCCCCCCCCCCCCC(=O)O`, the growth inhibition in experiment [1] (setting [7]) was -7% (inactive); in experiment [1] (setting [8]), 18% (inactive); in experiment [1] (at 50.0 µM), 4.15% (inactive) and 34.9% (inactive); in experiment [2] (setting [7]), 11% (inactive); in experiment [2] (setting [8]) it was 63% (inactive); in experiment [2] (at 50.0 µM), 7.2% (inactive) and -10.9% (inactive). Besides, the growth inhibition in experiment [3] (setting [7]) is 11% (inactive); in experiment [3] (setting [8]) it was 88% (active); in experiment [3] (at 50.0 µM), 15.4% (inactive) and 27.3% (inactive); in experiment [4] (setting [7]) it was 1% (inactive); in experiment [4] (setting [8]) it was 20% (inactive); in experiment [4] (at 50.0 µM) it was 66.5% (inactive) and 24.1% (inactive). Moreover, the growth inhibition in experiment [5] (setting [7]) is -7% (inactive); in experiment [5] (setting [8]) it was 29% (inactive); in experiment [5] (at 50.0 µM), 57.7% (inactive) and 11.7% (inactive); in experiment [6] (setting [7]) it was 5% (inactive); in experiment [6] (setting [8]), 87% (active); in experiment [6] (at 50.0 µM) it was -6.2% (inactive) and 13.4% (inactive).

Take `CCCNC(=O)Nc1ccc2c(c1)Cc1cc(N(CCCl)CCCl)ccc1-2`: the growth inhibition was 2% (inactive) in experiment [1] (setting [7]); 32% (inactive) in experiment [1] (setting [8]); 39.1% (inactive) in experiment [1] (at 50.0 µM); 0% (inactive) in experiment [2] (setting [7]); 16% (inactive) in experiment [2] (setting [8]); 23.1% (inactive) in experiment [2] (at 50.0 µM). Besides, the growth inhibition is -4% (inactive) in experiment [3] (setting [7]); 73% (active) in experiment [3] (setting [8]); 37.3% (inactive) in experiment [3] (at 50.0 µM); 3% (inactive) in experiment [4] (setting [7]); -1% (inactive) in experiment [4] (setting [8]); 24.9% (inactive) in experiment [4] (at 50.0 µM). The growth inhibition in experiment [5] (setting [7]) was 6% (inactive); in experiment [5] (setting [8]), 86% (active); in experiment [5] (at 50.0 µM) it was 76.5% (active); in experiment [6] (setting [7]), 3% (inactive); in experiment [6] (setting [8]) it was 52% (inactive); in experiment [6] (at 50.0 µM), 31.2% (inactive).

The record behind these values is PubChem BioAssay (NCI).
